# Test results reported in the supplement of paper PMC6555819.
# Key:
# Experiment in all cases: PBM binding z-score (relative to random genomic background probes); higher = stronger binding; sequences stand for … in GC…GCGATTGACAGCGTAGAATGAAGG
# [1] = tested on: RARb homodimer (NR concentration 270 nM)
# Method in brief: (§1)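 Binding buffer was PBS pH 7.4 with 2% milk, 0.02% Triton X-100, 1 mM DTT, 0.2 mg/mL BSA and 0.4 mg/ml salmon testes DNA. In it, ligand-free nuclear receptor dimers were incubated 1 h on custom Agilent 4×180K protein-binding microarrays carrying double-stranded probes. Antibodies against each partner (one per run) detected binding, and z-scores were calculated against random background probes after regression normalization of scanned fluorescence.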
# [2] = tested on: RARg:RXRa (NR concentration 270 nM, RXRa partner concentration 90 nM)
# Method in brief: as §1
# [3] = tested on: RARg homodimer (NR concentration 270 nM)
# Method in brief: as §1
# [4] = tested on: RXRa DBDmut IVT, anti-RXR (DBD mutation: RXRa K156A/R161A, NR concentration 90 nM)
# Method in brief: as §1
# [5] = tested on: RXRa homodimer (NR concentration 180 nM)
# Method in brief: as §1
# [6] = tested on: THRa:RXRa (NR concentration 90 nM, RXRa partner concentration 90 nM)
# Method in brief: as §1
# [7] = tested on: THRa homodimer (NR concentration 90 nM)
# Method in brief: as §1
# [8] = tested on: VDR homodimer (NR concentration 270 nM)
# Method in brief: as §1
Sequence,PBM binding z-score [1],PBM binding z-score [2],PBM binding z-score [3],PBM binding z-score [4],PBM binding z-score [5],PBM binding z-score [6],PBM binding z-score [7],PBM binding z-score [8]
CTCGAAAAGTCGGTTGAGGTGAGTATACGGATAA,0.0667,0.446,0.172,-0.0991,0.212,3.57,1.15,-0.144
CCTCGTAGGACAGAAGGTCAGAGCTGTCCGCTTT,3.4,3.02,3.4,0.251,2.18,1.7,-0.0633,0.412
TCAATGAGGTTATAAGATCAGGGAACGTTGCAAA,0.57,1.52,0.993,1.75,2.19,1.84,0.0539,0.536
ATATGTAGGTTATCGGGTCATTCAGTTTGCGCAT,3.05,3.09,2.5,1.87,3.47,3.23,3.19,4.34
AGAATGAGGTTAAGATCAGGGAAACAGAATACAT,0.9,2.17,1.52,0.973,2.58,2.67,0.768,0.379
GCTAGCAGGCCCTTTGGGTCACTCAATGACGGGC,1.29,0.49,0.718,-0.714,0.498,1.67,0.25,-0.37
CCAGACAGGTGAGAAGGTACCTCAGCCTCGATTA,0.101,0.161,0.0168,0.0456,0.155,0.0348,0.0556,-0.352
TCTTGTAGATCAATAGGGGTTAAGAAAGTGCGCT,1.26,1.07,0.498,1.53,2.18,2.19,0.19,0.671
CCTACTGGGCCATTCTGAGGTCATTGATCATATG,3.32,3.38,1.96,1.23,2.4,4.22,4.5,3.8
ATCTCTAGGAAAAGTTCAGTGAAAGATCGATAGA,2.13,1.53,1.87,1.03,0.695,0.532,-0.316,1.66
TCATATAGGTAAAAGGTGTAAGTCGGTGTGGTAA,0.36,0.32,0.0311,1.55,0.644,0.0897,-0.167,0.313
CTACCAAGGTGTACAAGGTCGTTGATTACTATTC,1.21,0.657,0.16,1.14,0.934,1.99,1.32,2.13
ATATGTAGGTTACATCCGGATCATTCAGGCTATG,0.614,1.02,1.25,0.718,1.24,1.3,0.394,0.331
TCCTATAGGTAAAAGGTGAAAGTCGGTGTGGTAA,1.55,1.83,0.492,1.1,2.64,1.56,0.0134,-0.175
CGTCCAAGGCCAATGCTAGGTCAGTGAAAGCATT,2.64,2.16,1.94,0.513,0.218,2,0.569,0.135
TCTTGTACATCAATAGAGGTTAAGAAAGTGCGCT,1.31,0.893,0.714,1.08,1.46,1.52,-0.338,-0.116
CCGCGGAGGACAACAGGAGGTCAGAGCTGCCAGA,3.47,3.63,3.65,0.503,1.98,2.83,1.18,1.55
ATAAGTAGGTTAGCTGGGGTCATTCAGACTAGGC,3.84,4.16,2.94,1.95,5.34,5.32,3.54,4.63
TCATATAGGTAATACAGGTGACAGTCGGCATCTA,0.657,0.874,0.762,1.5,1.08,0.809,0.0912,-0.0475

Sequence,PBM binding z-score [1],PBM binding z-score [2],PBM binding z-score [3],PBM binding z-score [4],PBM binding z-score [5],PBM binding z-score [6],PBM binding z-score [7],PBM binding z-score [8]
ACTTTTAGTTGACTTAGGGCAACCGATACGACGC,1.37,1.1,1.22,1.12,0.756,1.64,0.763,0.282
ACCTCTAGGTAACAAGTTCAGTGAAAGAGAGGAC,1.85,1.11,1.08,0.979,0.678,1.21,0.425,2.2
CCTATTAGTTGACCATAAAGGCAACCGAAGCTCG,0.622,0.557,0.504,0.578,0.337,0.39,0.543,0.626
AGTCAAAGTTCATCTAGGTAACGTCAGATATGCT,3.92,5.76,6.22,4.83,4.45,3.18,0.387,5.66
CCTTACGGGTCACTCCAGGTTAAAGCATCGGAGT,3.23,4.68,4.54,1.13,4.65,5.26,0.483,1.41
CATACAGGGTCAGCTCGGCCAGAGTAGGGACGGC,3.1,4.38,4.49,1.2,3.95,3.01,0.883,0.595
AGAATGAGGTGAAGATCAGGGAAACAGAATACAT,0.949,1.15,1.09,-0.551,1.05,2.77,1.32,0.103
GTACCAAGGTGAATAGGTCGTAGATGAGTAGGCG,1.92,2.94,1.61,-0.478,2.18,1.83,0.42,0.204
TCTATTAGTTGAAGGGCAACCCACGAGTCCGTTT,1.55,0.894,0.882,1.69,0.809,0.474,0.28,1.81
AGAATTAGGTTAAGATCAGGGAAACAGAATACAT,0.701,1.04,1.09,-0.0806,0.853,1.35,0.656,0.432
AGTCAAAGTTCACTAGGTAACGTTAGATTCAGCT,3.56,4.93,5.57,4.15,4,2.05,0.157,3.87
TCTGCTAGGTCAGTTGGTCTGCTAACGAGCTGCC,2.11,1.92,3.27,0.135,0.318,1.08,-0.124,-0.575
ACAGACAGGTGATGAAGGTACCTCAGGCTATCAT,-0.181,0.158,0.411,-0.579,0.4,0.509,-0.21,-0.451
CCGAGTAGGTTTTGGGGCATTCAGGCAACGGTGA,0.615,-0.245,-0.424,0.218,-0.246,0.595,0.467,0.218
ATATGTAGGTTTGCTGGGGTCATTCAGACTAGGC,3.3,3.6,2.31,2.62,4.91,4.29,3.2,5.58
ATCTCTAGGCAAAGATAGTTCAGTGAATGCAAAT,0.533,0.288,0.586,-0.0612,-0.0781,0.0396,-0.577,0.0259
TCTTGTAGATCAGCTGGTTAAGAAAGCTGGCCAA,-0.771,-0.465,-0.758,0.269,-0.351,-0.515,-1.3,-0.694
TCTCGGAGGACACGCAGGTCAGAGCTTTCCAGAG,2.81,2.47,3.04,0.783,1.05,2.63,1.06,1.2
TCTAGCAGGCAAGAGGGTCACTCAAGAGGTACGG,2.42,2.15,1.93,-0.113,2.5,1.47,-0.453,0.595

Sequence,PBM binding z-score [1],PBM binding z-score [2],PBM binding z-score [3],PBM binding z-score [4],PBM binding z-score [5],PBM binding z-score [6],PBM binding z-score [7],PBM binding z-score [8]
ATCTCTAGGCAAGACTCAGTTCAGTGAAGAACGC,0.298,-0.279,0.0763,0.109,-0.365,0.205,0.122,1.01
ATCTCTAGGAAAGACTCAGTTCAGTGAAGAACGC,0.415,-0.181,0.129,0.549,-0.107,0.203,0.155,1.33
ATCACTAGGTAAAGTTCAGTGAAAGATCGATAGA,2.57,2.32,2.39,1.44,1.55,1.24,0.158,2.29
CCTTACGGGTCACGAGGTTATAGCTCGACGAGCG,3.93,6.04,5.15,1.74,6.98,3.73,0.989,1.76
TCATATAGGTAAAGGTGAATGTCGAACGATATGA,1.3,1.37,1.21,0.686,1.9,1.16,-0.293,-0.0294
CCTAGCAGGCCAGGGTGACTCAAGCATTTCGCTT,0.018,-0.0591,-0.113,-0.702,-0.00102,0.244,-0.395,-0.814
AGAACGAGGGCACGCTGAGTTGATAACAGAGTAG,1.27,2.23,2.45,1.47,1.49,1.78,0.282,1.46
TAGCCTAGGTCATGTGGGCCAGTATAGTGTCGGC,3.33,3.77,4.65,0.816,3.13,2.97,1.48,0.672
GCTTGTAGATCAAGGTTAAGAACGACTAAGCTAA,0.388,0.414,0.334,0.11,0.789,1.25,-0.079,0.0114
CTACCAAGGTGAACTAGGTCGTTGATTACTATTC,1.98,1.45,1.42,0.925,1.49,2.82,1.68,0.82
TCTATTAGTTGATTAGGGCCACCGAAACAGCGGA,0.67,0.31,0.582,1.19,0.411,1.09,0.613,0.435
ACTTGTTGGTCAGCTGAGGTCACACACAATTCGG,4.48,4.18,4.01,1.38,3.99,5.15,5.03,3.16
CGTCCAAGGTCAGAGCGGTCAGTGAATGCCGAGT,4.33,5.22,6.15,2.61,3.84,3.6,1.54,2.42
GCTTGTAGTTCAAGGTTAAGAAAGACTAAGCTAA,1.6,2.24,2.5,1.91,2.17,2.09,0.091,0.851
CCTACTGGGCAATCAGGTCATTGATATCAACGTT,2.16,1.56,1.51,0.0815,1.06,3.13,2.55,1.29
ACAGACAGGTGATGAAGGTAACACAGGCTATCAT,0.929,0.674,0.747,-0.108,0.817,0.695,0.246,0.22
TTACCAAGGTGAGCTGAGGTCGTTGTTCCAACTC,1.84,1.31,0.592,0.437,1.42,4.75,2.02,2.12
AGAGCGAGGGCAATGAGTTGATAGCACGGGTGGC,0.903,1.19,1.31,1.48,0.736,0.613,-0.514,2.82
